Screens (PubChem BioAssay)
This is a sample that favours compounds with a hit; in the whole collection about 1.3% have one here.
DUSP3 inh – inhibitors of human VHR1 phosphatase (DUSP3). P51452. AID 1654. recombinant VHR phosphatase, pNPP absorbance. 0.52% of 290,000 active. inhibition, % at 13.3 µM; in the data active means inhibition above about 50%
Target sequence (P51452 whole entry, looked up): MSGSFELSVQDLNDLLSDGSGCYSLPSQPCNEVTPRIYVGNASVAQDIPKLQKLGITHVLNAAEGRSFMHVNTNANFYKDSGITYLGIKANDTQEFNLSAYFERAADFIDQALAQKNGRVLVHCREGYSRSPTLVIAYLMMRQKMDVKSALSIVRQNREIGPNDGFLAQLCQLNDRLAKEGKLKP
BH1578 lux ind – induces V. cholerae light production without autoinducers; AID 588436; 0.16% of 350,000 active; activation, % at 18.7 µM; V. cholerae BH1578 lux reporter, luminescence, 6 h; in the data active means activation mostly above about 9.7%, no sharp cut-off
CCHF vOTU inh-1 – CCHFV vOTU protease inhibition. Pep-AMC fluorescence. inhibition, % at 11.5 µM. 0.55% of 370,000 active; further: 0% = vehicle wells with enzyme and 100% = no enzyme wells
3CLpro inhibitor – SARS-CoV 3CLpro protease inhibition | P0C6X7 | recombinant SARS-CoV 3CLpro, quenched FRET peptide cleavage | inhibition, % at 6 µM | 0.14% of 290,000 active; in the data active means inhibition above about 12%
TcdB GH inh – inhibitors of Clostridioides difficile toxin B glycohydrolase; P18177; TcdB glycohydrolase enzymatic assay, plate reader; inhibition, % at 9.99 µM; 0.24% of 350,000 active; AID 652162; in the data active means inhibition above about 10%
PriA SSB inh – K. pneumoniae PriA-SSBct interaction inhibition; inhibition, % at 33 µM; AID 1272365; 0.6% of 430,000 active; AlphaScreen SSBct-PriA binding, biotinylated peptide; in the data active means inhibition mostly above about 37%, no sharp cut-off; inactive means mostly below about 20%;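 further: plate controls were negative control peptide for no effect and reference peptide for full effect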
CCHF vOTU inh-2 – CCHFV vOTU protease inhibition, confirmation; shares compounds with CCHF vOTU inh-1; 17% of 1,900 active; inhibition, % at 11.5 µM; Recombinant CCHFV vOTU, Pep-AMC fluorescence
Active calls of the source: *; i = inactive; . = no result shown; ! = a repeat was not active. Unless noted, no stated cut-off is given here; in the data, active means inhibition above about 30%; inactive means the rest.

SMILES	DUSP3 inh	BH1578 lux ind	CCHF vOTU inh-1	3CLpro inhibitor	TcdB GH inh	PriA SSB inh	CCHF vOTU inh-2
COc1ccc(CCNC(=O)Cn2cccc(-c3nc(-c4ccc(F)cc4)no3)c2=O)cc1OC	.	.	.	.	.	-8.0	.
COc1cccc(S(=O)(=O)NCc2ccc(C(=O)N3CCN(c4ccccc4)CC3)cc2)c1	15.0	i	18.3	-4.3	-1.1	10.0	.
Cc1ccc2c(c1)CC1(CN2C)C(=O)NC(=O)N(c2ccccc2C)C1=O (stereo unspecified)	13.8	i	2.1	2.2	.	-28.9	.
Cc1ccc(-n2c3nc(=O)[nH]c(=O)c-3cc3cc([N+](=O)[O-])ccc32)cc1C	12.1	-0.2	31.0*	1.1	-0.2	6.7	-3.5
N#C/C(C(=O)N1CCOCC1)=C1/N=C(NC(=O)c2cccs2)c2ccccc21	.	.	.	.	.	-8.0	.
C[C@@H]1CN([C@@H](C)CO)C(=O)CCCn2nncc2CO[C@H]1CN(C)C(=O)Nc1ccccc1C(F)(F)F	.	-0.4	30.2*	.	0.0	.	-19.7
CCOC(=O)Cc1nnc(Nc2cc(C)ccc2C)c2ccccc12	28.8	i	31.0*	-0.5	-1.4	-12.7	2.9
CCCNC(=O)C[C@H]1CC[C@H]2[C@H](COc3ccc(NC(=O)c4cccc(OC)c4)cc3C(=O)N2C)O1	.	.	.	.	2.1	.	.
CCCCCCn1c(=O)n2n(c1=O)[C@@H]1CN(S(=O)(=O)c3ccc(C)cc3)C[C@]1(O)[C@@H](OC(=O)NCc1ccc(OC)c(OC)c1)C2	.	-0.4	43.5*	.	1.8	.	-9.2
COc1ccc(S(=O)(=O)N(CC(C)C)[C@H]2CCS(=O)(=O)C2)cc1C	.	.	.	.	.	-1.0	.
CCc1cc2c(=O)n(-c3ccccc3)c(SCc3nc4ccccc4[nH]3)nc2s1	.	.	.	.	.	-1.0	.
COc1ccc(C2CC(=O)Oc3cc(OC)c(OC)c(OC)c32)cc1 (stereo unspecified)	.	i	11.1	.	0.7	-1.0	.
Cc1oc(-c2ccccc2)nc1CSc1nc2c(c(=O)[nH]1)CCC2	7.6	-0.3	-0.6	4.2	1.2	-1.0	.
Cc1cccc(Nc2nc(N)nc(N)c2N=O)c1	.	i	25.1	.	-2.6	2.1	.
COc1ccc(OC)c(S(=O)(=O)Nc2ccc(O)c3ccccc23)c1	-0.9	.	65.6*	0.4	.	11.7	-13.3
CC1(C(=O)NS(=O)(=O)c2cccc(F)c2)CCN1C(=O)C1CCCCC1 (stereo unspecified)	.	0.4	34.1*	.	0.3	.	-16.5
O=[N+]([O-])c1ccc(N2CCNCC2)cc1N1CCCCC1	16.5	-0.2	1.4	3.4	0.3	2.2	.
COc1ccccc1C(=O)NC(=O)COC(=O)CNC(=O)c1ccc(Cl)cc1Cl	.	i	1.9	.	2.4	-10.6	.
CN1C(=O)C(=Cc2ccc(N3CCOCC3)o2)C(=O)N(C)C1=O	2.1	-0.3	29.5*	5.5	.	-4.2	1.0
CCCCCCCCCCOC(=O)Cn1c(COc2ccc(Cl)cc2)[n+](C)c2ccccc21	5.8	-0.5	45.8*	5.5	9.1	-4.5	56.3*
COc1ccc(S(=O)(=O)Cc2ccc(C(=O)N3CCc4ccccc4C3)o2)cc1	16.6	-0.2	-2.2	3.6	-0.4	-12.0	.
O=C(COc1ccccc1)Nc1ccc(S(=O)(=O)N2CCCCCC2)cc1	20.2	-0.8	22.3	-3.9	1.2	-16.4	.
CC(C)(C)c1cc(=O)n(-c2ccccc2)[nH]1	-11.3	-0.3	76.8*	-2.7	-1.9	-1.8	-7.4
Cc1ccc2[nH]c3c(=O)n(CC(=O)N4CCN(C(=O)c5ccco5)CC4)cnc3c2c1	.	.	.	.	.	-11.0	.
Nc1ccc(N2CCCCC2)c2nonc12	16.5	-0.3	110.6*	6.2	1.0	29.1	34.0*
SMILES	DUSP3 inh	BH1578 lux ind	CCHF vOTU inh-1	3CLpro inhibitor	TcdB GH inh	PriA SSB inh	CCHF vOTU inh-2
Cc1cc(C(=O)OCC(=O)Nc2ccc(F)c(F)c2F)c(C)o1	13.9	-0.7	-9.4	0.7	0.7	1.9	.
CCOc1cccc(CNc2ccc(O)cc2)c1OCc1ccc(Cl)cc1Cl	3.6	i	49.3*	2.8	.	41.0	6.7
Cc1nc2c(o1)C(=O)c1ccccc1C2=Nc1ccccc1	.	-0.8	41.5*	.	1.2	1.2	53.1*
O=C(Nc1cccc(OC(F)(F)F)c1)C1Cc2c(-c3ccccc3Oc3ccccc3)ccnc2O1 (stereo unspecified)	.	-0.5	30.0*	.	-0.5	.	-5.2
Cc1cc(C)c2sc(NC(=O)CN(C)S(C)(=O)=O)nc2c1	.	.	.	.	.	0.0	.
Cn1cccc1C(O)CNC(=O)COc1ccc(Cl)cc1Cl (stereo unspecified)	.	.	.	.	.	6.0	.
